Screening data (PubChem)
Rows were chosen to be rich in hits. Some 5.1% of all compounds tested hit in one or more screens of this group.
CRFBP-R2 agonist = agonists of CRF-BP/CRF-R2 complex, primary screen, cell-based, HEK293, calcium dye fluorescence, uHTS; calcium dye fluorescence (FLIPR); percent of saturating CRF peptide response; activation, % at 13.2 µM; hit rate 0.46% among 350,000;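 active = activation of at least 50%, plus an integration ratio under a set limit after plate pattern correction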;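 also: plate controls were neutral control wells without compound for no effect and CRF at EC100 for full effect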
ANO1 block = TMEM16A chloride channel inhibitors, primary screen, cell-based, HTS. Anoctamin-1 (Mus musculus), Q8BHY3. HEK293 TMEM16A/YFP iodide influx fluorescence, ionomycin. normalized B-score (activity score, 25-100; higher = stronger inhibition) at 10 µM. hit rate 1.2% among 310,000. AID 588511, 2011;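 active = ratio plate-corrected score three or more library SD toward inhibition, starting fluorescence score within five deviations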;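 also: score derived from kinetic fluorescence span divided by baseline fluorescence per well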
Target sequence (Q8BHY3 whole entry, looked up): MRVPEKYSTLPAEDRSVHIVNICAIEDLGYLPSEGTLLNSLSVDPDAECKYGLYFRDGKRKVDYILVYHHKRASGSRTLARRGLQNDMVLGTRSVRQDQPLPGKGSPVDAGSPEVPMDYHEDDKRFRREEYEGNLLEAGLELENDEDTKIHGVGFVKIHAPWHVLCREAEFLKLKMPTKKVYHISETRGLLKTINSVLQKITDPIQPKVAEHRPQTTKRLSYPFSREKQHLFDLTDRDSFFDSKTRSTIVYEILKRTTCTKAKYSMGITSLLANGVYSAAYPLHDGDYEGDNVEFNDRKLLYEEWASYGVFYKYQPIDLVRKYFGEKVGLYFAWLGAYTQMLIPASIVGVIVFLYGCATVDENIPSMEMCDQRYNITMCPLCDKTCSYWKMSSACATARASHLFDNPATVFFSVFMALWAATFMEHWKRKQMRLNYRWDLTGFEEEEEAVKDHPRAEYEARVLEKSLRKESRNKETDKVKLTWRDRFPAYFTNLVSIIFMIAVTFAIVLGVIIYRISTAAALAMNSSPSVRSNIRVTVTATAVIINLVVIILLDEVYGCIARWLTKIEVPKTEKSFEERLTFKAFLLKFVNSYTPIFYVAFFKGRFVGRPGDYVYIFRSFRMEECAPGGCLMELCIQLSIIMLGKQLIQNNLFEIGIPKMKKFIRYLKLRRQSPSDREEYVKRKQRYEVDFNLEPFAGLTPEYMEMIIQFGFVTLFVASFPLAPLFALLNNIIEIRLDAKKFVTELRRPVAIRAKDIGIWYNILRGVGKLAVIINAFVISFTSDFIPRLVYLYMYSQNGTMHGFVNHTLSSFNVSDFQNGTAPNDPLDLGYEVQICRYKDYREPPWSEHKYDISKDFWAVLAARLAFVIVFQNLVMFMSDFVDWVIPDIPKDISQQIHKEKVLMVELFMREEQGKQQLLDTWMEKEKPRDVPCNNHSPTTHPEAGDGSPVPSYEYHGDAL
ANO1 activ = TMEM16A chloride channel activators or potentiators, primary screen, cell-based, HTS; Anoctamin-1 (Mus musculus), Q8BHY3; HEK293 TMEM16A/YFP-H148Q/I152L, iodide quench fluorescence; stronger effect = lower value; B-score at 10 µM; hit rate 0.3% among 340,000;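 active = fluorescence-ratio B-score plate-corrected deviation score at least 3 library SD below zero, with starting fluorescence score within 5 deviations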;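 also: channel opened by trigger with iodide after compound preincubation; score built on the fluorescence ratio of max minus min over baseline; more negative score means more quench and so TMEM16A activation or potentiation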
CRFBP-R2 block = antagonists of CRF-BP/CRF-R2 complex, primary screen, cell-based, HEK293, calcium dye fluorescence, uHTS; CRF-induced calcium fluorescence; inhibition, % at 11.8 µM; hit rate 0.59% among 350,000; AID 588475, 2011;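 active = inhibition of the ligand-induced calcium signal above about 50% at the single tested concentration, limit read from the data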
GRIN3A LBD mod = binders of NR3A ligand-binding domain, primary screen, biophysical, differential scanning fluorimetry, uHTS | Glutamate receptor ionotropic, NMDA 3A (GRIN3A) ligand-binding domain | NR3A LBD differential scanning fluorimetry, Tm shift; 0% = protein alone, 100% = glycine-bound protein | Tm shift relative to glycine control, % at 25 µM | hit rate 2.5% among 340,000 | AID 1259313, 2017;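 active = melting temperature shift of at least 10% of the positive control shift, at one fixed dose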
MPTP block = mitochondrial permeability transition pore inhibitors, primary screen, biochemical, isolated mouse mitochondria, absorbance | Ca2+ swelling absorbance, 30 min | inhibition, % at 10 µM | hit rate 1.4% among 360,000;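 active = inhibition of 50% or more, scaled per plate between neutral and stimulator controls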;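 also: 0% = DMSO wells given calcium and 100% = 1 mM EGTA wells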
* = called active by the depositor; i = inactive; nt = not tested or not shown.

SMILES	CRFBP-R2 agonist	ANO1 block	ANO1 activ	CRFBP-R2 block	GRIN3A LBD mod	MPTP block
O=C(Nc1cccc(O)c1)c1ccc(S(=O)(=O)N2CCCCCC2)cc1	0	nt	i	2	2	0
CCN1C(=O)c2ccccc2S(=O)(=O)c2ccc(C(=O)NCCOC)cc21	5	i	i	-4	-2	-1
CCC1CCCCN1CCCNS(=O)(=O)c1ccc2c(c1)oc(=O)n2C (configuration not stated)	12	i	i	-12	-1	0
O=C(N/N=C/C=C\c1cccc([N+](=O)[O-])c1)c1cccnc1	0	i	i	7	12*	0
CC(C)N1C(=O)S/C(=C/c2ccccc2OCc2ccc(C(=O)O)cc2)C1=O	4	i	i	69*	0	-1
Cc1cc(C(=O)N/N=C/c2ccc(OCc3ccccc3)cc2)c(C)o1	-1	i	i	-11	14*	0
CCCCCCCCN1C(=O)[C@H](CC(=O)NCCC(C)C)C[C@@]2(C(=O)OC)CC(C)(C)CC=C12	nt	nt	nt	nt	nt	-3
CCCCCCCCN1C(=O)[C@H](CC(=O)NCCc2ccccc2OC)C[C@@]2(C(=O)OCC)CCCC=C12	nt	nt	nt	nt	nt	1
O=c1c2ccccc2nc(COc2ccccc2)n1/N=C/c1c[nH]c2ccccc12	0	i	i	-19	25*	3
CC(=O)Nc1ccc(S(=O)(=O)NCC2CCC(C(=O)NCCCN(C)Cc3ccccc3)CC2)cc1 (configuration not stated)	1	i	i	-2	15*	-1
O=c1cc(CSc2nnc(-c3cccs3)n2Cc2ccccc2)nc2sc3ccccc3n12	0	100*	i	7	-2	7
Cc1sc(NC(=O)C2CCCCC2C(=O)O)c(C(N)=O)c1-c1ccc(C(C)(C)C)cc1 (configuration not stated)	104*	i	i	31	6	0
COc1ccc(/C=N/NC(=O)CCCOc2ccc(Cl)cc2Cl)cc1[N+](=O)[O-]	-1	i	i	16	12*	-4
CCn1c(=O)c(C(=O)NNC(=O)c2ccc(Cl)cc2Cl)c(O)c2ccccc21	39	i	i	-2	-7	37
N/C(Cc1ccccc1Sc1ccccc1)=N\O	-1	i	i	61*	-3	0
Cc1oc(-c2ccccc2)cc1C(=O)Nc1ccc2ccccc2c1	3	i	i	1	15*	0
O=S(=O)(Nc1nc2ccccc2nc1N1CCc2ccccc2C1)c1ccc(Br)cc1	2	i	i	-1	10*	2
CC(=O)c1ccc(NC(=O)C2CCN(S(=O)(=O)c3ccc4c(c3)N(C(C)=O)CCO4)CC2)cc1	0	i	i	-5	19*	-3
COc1ccc(C(=O)NC(=S)Nc2ccc(NC(=O)c3ccco3)cc2)cc1[N+](=O)[O-]	10	i	i	2	30*	1
S=C1NCN(CCc2ccccc2)CN1Cc1ccccc1	1	i	i	108*	-1	0
Cc1cc(C)c(O)c(-c2cc(C(=O)NCCc3ccc(S(N)(=O)=O)cc3)[nH]n2)c1	0	i	i	10	-5	2
CCOC(=O)C(CC)(CCC(=O)O)c1csc(N)n1 (configuration not stated)	-1	i	i	-8	-1	0
COc1ccc(CCNC(=O)COC(=O)C2CC2C)cc1OC (configuration not stated)	0	nt	-42*	5	1	0
COc1cccc(COC(=O)C2CC(=O)N(Cc3ccc(C)cc3)C2)c1OC (configuration not stated)	0	i	i	0	1	0
COc1ccccc1-n1c(=S)sc2c(=O)n(Cc3ccco3)c(SC)nc21	3	i	i	60*	4	0
SMILES	CRFBP-R2 agonist	ANO1 block	ANO1 activ	CRFBP-R2 block	GRIN3A LBD mod	MPTP block
Cc1cccc(-c2nc(CN3CCCC(C(=O)NC4CCCCC4)C3)c(C)o2)c1 (configuration not stated)	0	25*	i	-17	-2	0
O=C(/C(=N/N=C/c1ccc(O)c(O)c1)c1ccccc1)c1ccccc1	-1	i	i	1	21*	47
CC(C)c1ccc(OC(=O)c2ccc3c(=O)n4c(nc3c2)CCC4)cc1	3	i	i	-1	-4	-2
CCN(C(=O)CSc1nc2cc(C(=O)O)ccc2c(=O)n1-c1ccccc1F)C1CCS(=O)(=O)C1 (configuration not stated)	-1	nt	i	1	1	-1
Cc1ccc(-c2csc3ncnc(N4CCc5ccccc5C4)c23)cc1	2	i	i	-80	-13	4
CSCc1c(C(=O)OCC(=O)c2ccc[nH]2)oc2ccccc12	-1	nt	i	5	0	0
CC(C)CCC[C@@H](C)[C@H]1CC[C@H]2[C@@H]3C(=O)C=C4C[C@@H](O)CC[C@]4(C)[C@H]3CC[C@]12C	1	i	i	-4	-4	2
Cc1ccccc1OCC(=O)OCC(=O)c1c[nH]c2ccccc12	1	nt	i	87*	2	2
Cc1ccc(OCC(O)Cn2c3ccccc3c3ccccc32)cc1 (configuration not stated)	9	i	i	-39	12*	8
CN(Cc1ccccc1)C(=O)CSc1nc2ccccc2c(=O)n1Cc1ccco1	-2	i	i	22	0	2
Cc1ccc2[nH]c(C(=O)N3CCN(c4cccc(Cl)c4)CC3)cc2c1	-1	i	i	-7	0	3
CCOc1ccc(CCNC(=O)COC(=O)COc2ccc(C(=O)CC)cc2)cc1OCC	-1	i	i	1	2	-2
